# Shown are actives, neighbours in structure and some others; about 2.8% of the full set was active somewhere.
# DRD3 agonist – qHTS of D3 Dopamine Receptor Agonist: qHTS. max activation, %. 410,000 tested, 0.58% active. D3R DiscoveRx beta-arrestin cells, luminescence, 90 min. D(3) dopamine receptor (Homo sapiens), P35462; in the data active = max activation above about 30%; also: 0% is about no effect
# Target sequence (P35462 whole entry, looked up): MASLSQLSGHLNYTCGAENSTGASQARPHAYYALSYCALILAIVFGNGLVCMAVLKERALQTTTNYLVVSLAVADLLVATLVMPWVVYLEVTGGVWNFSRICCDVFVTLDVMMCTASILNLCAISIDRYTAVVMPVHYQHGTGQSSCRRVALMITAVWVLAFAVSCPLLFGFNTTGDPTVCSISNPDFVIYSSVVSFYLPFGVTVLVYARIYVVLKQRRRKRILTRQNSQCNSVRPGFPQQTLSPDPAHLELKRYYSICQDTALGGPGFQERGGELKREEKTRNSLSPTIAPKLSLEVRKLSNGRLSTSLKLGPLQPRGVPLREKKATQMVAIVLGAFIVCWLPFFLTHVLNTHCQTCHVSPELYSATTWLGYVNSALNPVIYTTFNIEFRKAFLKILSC
#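 Agonist-mode cell screen: cells plated at 1500/well and incubated overnight at 37 °C, then exposed to library compounds for 90 min at 37 °C. Detection reagent was added for 30–60 min at room temperature, and luminescence was read.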
# Giardia kill – Small Molecules that selectively kill Giardia lamblia: qHTS; activity change, % at 7.66 µM, hits read low; 340,000 tested, 0.15% active; AID 540267, 2011; Giardia lamblia trophozoite viability; in the data active = activity change below about -80%; inconclusive = between about -30% and that limit;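 also: parasites exposed to compound for two days anaerobically before the ATP read; % is scaled to controls: 0 for no effect and ±100 for the full control effect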
#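 Luminescence from cellular ATP indicates surviving trophozoites (100 cells/well) following 48 hrs anaerobic compound treatment at 37 deg C; signal develops 15-30 min at room temperature.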
# B2AR arrestin – qHTS assay of beta-arrestin-biased ligands of beta2-adrenergic receptor | Potency, µM (series often up to 46.1 µM), for inactives: at the top dose activation, most hits filed as activators | AID 492947, 2010 | 330,000 tested, 0.02% active | beta-arrestin recruitment to beta2AR, cell-based reporter | Beta-2 adrenergic receptor (Homo sapiens), P07550; active = well fitted activation curve with a large enough effect; inconclusive = small, poorly fitted or top-dose-only effect;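 also: potency is read from the fitted curve at half-maximal effect; 0% = DMSO controls and full agonism = EC100 isoproterenol or metaproterenol; nearly all actives have a fitted effect of over 65% in size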
# DRD3 antagonist – qHTS of D3 Dopamine Receptor Antagonist: qHTS; D(3) dopamine receptor (Homo sapiens), P35462; D3R cells, DiscoveRx beta-arrestin luminescence, antagonist mode; active compounds read low; max response, negative = inhibition, %; 360,000 tested, 2.5% active; AID 652054, 2013; in the data active = max response below about -50%; inconclusive = no clear call, values can overlap the other calls; also: % is scaled to controls: 0 for no effect and ±100 for the full control effect
#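 Cells expressing the human receptor were seeded at 1500 cells/well, incubated overnight at 37 degrees C in 5% CO2, then exposed to library compounds with dopamine controls for 90 minutes at 37 degrees C before luminescent detection.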
# An asterisk follows results filed as active; u = inconclusive; x = no result shown; ! = repeats disagree.
SMILES,DRD3 agonist,Giardia kill,B2AR arrestin,DRD3 antagonist
COc1ccc(C(=O)N2CCC(C(=O)c3ccc(F)cc3)CC2)cc1,-3.6,17.8,-0.5%,2.9
CCc1nn2c(=O)cc(COc3ccc(/C=C(\C#N)C(=O)Nc4ccc(F)cc4)cc3OC)nc2s1,3.8,x,x,x
Cn1cnc(S(=O)(=O)N2CCCCC2c2cc(C(=O)Nc3cccc(C#N)c3)no2)c1 (stereo not drawn),-22.1,x,x,-80.0*
O=C(/C=C/c1ccccc1)CCN1CCCCC1,-20.9,12.6,x,-87.7*
CCOc1ccccc1OCCCCN1CCCC1,-3.0,9.5,0.3%,-63.4*
Clc1cccc(-c2ccc(CNCCCN3CCOCC3)o2)c1,-22.6,7.9,-0.9%,-80.3*
COc1cc(-c2nc3ccccn3c2NCc2ccccc2)ccc1SC1CCCCC1,87.3*,1.4,-0.3%,117.8
CCOC(=O)C1CCCN(C(=O)c2cc3c(C)nc4ccccc4c3o2)C1 (stereo not drawn),38.5*,-3.5,0.0%,39.5
CCn1cnc2c1c(=O)n(CC(=O)Nc1ccc(C(N)=O)cc1)c(=O)n2Cc1ccccc1,-6.5,23.5,0.2%,0.0
CCc1ccccc1OCCCCN1CCCCC1,-14.9,-1.5,-0.2%,-87.4*
COc1ccc(NC(=O)CCN2CCCCCC2)c(OC)c1,-23.8,3.6,-0.2%,-55.1*
CCOc1cc(/C=C2\SC(=O)N(CC(=O)Nc3ccccc3F)C2=O)cc([N+](=O)[O-])c1O,5.2,-9.7,0.5%,-2.6
CCn1c(-c2ccco2)n[nH]c1=S,1.4,-7.6,0.0%,-19.6
CO[C@H]1C[C@@H]2CC[C@@H](C)[C@@](O)(O2)C(=O)C(=O)N2CCCC[C@H]2C(=O)O[C@H]([C@H](C)C[C@@H]2CC[C@@H](O)[C@H](OC)C2)CC(=O)[C@H](C)C=C(C)[C@@H](O)[C@@H](OC)C(=O)[C@H](C)C[C@H](C)/C=C/C=CC=C1C,-10.6,x,x,x
CC(=O)NCC1CCCN(Cc2cn(-c3ccccc3F)nc2-c2cc(C)sc2C)C1 (stereo not drawn),-18.8,27.1,-0.1%,-24.3
Cc1nn(CCC(=O)NNC(=S)Nc2ccc(F)cc2)c(C)c1[N+](=O)[O-],1.7,-0.3,-1.0%,-77.4*
O=C(COC(=O)CN1C(=O)C2CCCCC2C1=O)NNC(=O)c1ccc(Cl)cc1 (stereo not drawn),-2.7,2.0,-0.3%,-74.7*
CC1(C(=O)Nc2cnc3ccccc3c2)CCN1C(=O)CCc1ccccc1 (stereo not drawn),53.9*,x,x,0.0
CC(C)c1cc(C(=O)NNC(=S)NC2CCCCC2)cs1,-19.9,32.5,0.0%,-53.0*
Nc1nnc(SC2CC(=O)N(c3ccccc3)C2=O)s1 (stereo not drawn),-1.2,-13.1,-0.2%,-54.8*
CN(C)[C@@H]1CCC[C@H]1OC(=O)C(c1ccccc1)c1ccccc1,-10.1,2.5,-0.1%,-53.5*
Cc1cc(SCC(=O)NCc2ccc(Cl)cc2)nc(=O)[nH]1,-1.1,x,x,x
FCCCOc1ccc(/C=N/OCc2c(Cl)cccc2Cl)cc1,-3.2,-6.1,0.6%,-64.7*
Cc1cc(C)nc(NS(=O)(=O)c2ccc(NC(=O)c3cccc(N4C(=O)CCC4=O)c3)cc2)n1,-7.9,-4.8,0.4%,-59.4*
CCN(CCC(=O)Nc1cc([N+](=O)[O-])ccc1OC)Cc1ccccc1,-24.7,-3.4,-0.4%,-80.6*
SMILES,DRD3 agonist,Giardia kill,B2AR arrestin,DRD3 antagonist
Cc1nc2c(OCCC3CCCCC3)cccn2c1N(C)C(=O)CCC1CCCC1,-16.3,x,x,-66.8*
COc1ccc(S(=O)(=O)N2CCN(Cc3nc4ccc(C)cc4o3)CC2)cc1Cl,-21.1,x,x,x
O=S(Cc1ccc(Cl)cc1)c1ccccc1 (stereo not drawn),66.2*,-10.3,x,5.6
COc1ccc(S(=O)(=O)N2CCC(C(=O)Nc3ccc(Oc4ccccc4)cc3)CC2)cc1OC,19.5,x,x,x
Cc1nc([N+](=O)[O-])c(Br)n1CC(=O)c1cccc([N+](=O)[O-])c1,5.8,-14.6,-0.3%,-50.6*
O=C(NCCN1C(=O)S/C(=C\c2ccc(Cl)c([N+](=O)[O-])c2)C1=O)C1=COCCO1,-7.8,2.2,-0.3%,-55.2*
Cc1ccc(C)c(S(=O)(=O)N2CCN(C(=O)C3CC3C)CC2)c1 (stereo not drawn),2.3,7.8,0.4%,2.2
CCOc1ccc(-n2c(-c3ccc(Br)cc3)cc3c2CC(C)(C)CC3=O)cc1,-21.2,x,x,x
COc1cc(OC)c(/C=C2\SC(=O)N(CC(=O)Nc3ccccc3F)C2=O)c(OC)c1,-6.2,0.8,0.4%,-11.8
COc1ccc(OC)c(NC(=O)N2CC3CCCN3c3ccccc32)c1 (stereo not drawn),-22.2,x,x,x
COc1cc(NC(=O)COC(=O)/C=C/c2c(C)nn(-c3ccc(F)cc3)c2Cl)cc(OC)c1,-2.0,18.9,-0.5%,-9.8
CC(=O)OCCNc1cc(N2CCN(C)CC2)c2noc3c2c1C(=O)c1ccccc1-3,-23.2,-12.6,0.0%,-52.2*
c1ccc(CN2CCC3(CCCc4ccccc43)CC2)cc1,-90.6,-19.7,0.0%,-104.8*
CC(=O)Nc1ccc(SCCN2CCN(CC(C)C)CCC2=O)cc1,x,-11.2,x,x
Cc1c(-c2nnc(SCC(=O)Nc3ccc(Cl)cc3)o2)nnn1-c1ccc(F)cc1,-7.9,x,x,x
CCO[C@@H]1c2c(ccc3ccc(=O)oc23)OC(C)(C)[C@@H]1O,0.6,4.0,0.9%,19.2
c1ccc(Cn2nnnc2C(c2ccccc2)N2CCN(Cc3ccncc3)CC2)cc1 (stereo not drawn),x,5.6,x,x
COc1ccc2[nH]c3c(=O)n(CCCCC(=O)NCCN4CCCC4)c(=S)[nH]c3c2c1,-32.9,-17.9,0.3%,-95.6*
FCCCOc1ccc(/C=N/OCc2ccc(Cl)cc2)cc1,0.5,6.3,0.0%,14.1
c1ccc(NC2=NCCN2CCCC2CCCC2)cc1,-62.5,-6.5,0.3%,u
O=C(Nc1ccccc1Cl)c1ccc([N+](=O)[O-])o1,0.6,-82.8*,2.0%,5.2
Cc1ccccc1C(C(=O)NCc1ccco1)N(CC1CCCO1)C(=O)Cn1nnc2ccccc21 (stereo not drawn),1.1,15.5,-1.0%,-0.3
CC(=O)N1CCCc2cc(S(=O)(=O)N(C)CC(=O)Nc3ccc(Cl)cc3C)ccc21,6.4,x,x,x
COC(=O)c1ccc(CN2CCCC(C(=O)c3cc(F)ccc3OC)C2)cc1 (stereo not drawn),-17.5,11.3,-0.6%,-95.5*
Cn1ccnc1SCC(=O)Nc1cccc(C(F)(F)F)c1,-12.7,-5.3,0.2%,-10.5
SMILES,DRD3 agonist,Giardia kill,B2AR arrestin,DRD3 antagonist
CC(C)N(C(=O)[C@H]1C[C@H](CC(=O)NCC23CC4CC(CC(C4)C2)C3)C(=O)N2CCc3c([nH]c4ccc(Cl)cc34)[C@]12C)C(C)C,37.4*,17.2,-0.1%,3.5
CCN1CCN(C(=S)Nc2cccc(Cl)c2)CC1,-1.6,2.2,-0.1%,-6.3
COC(=O)C(Cc1c[nH]c2ccccc12)NC(=O)c1ccccc1Br (stereo not drawn),2.2,-22.4,-0.4%,-3.2
CCOC(=O)c1c(C)[nH]c(C)c1S(=O)(=O)N(C)CC(=O)Nc1ccc(C)cc1C,-9.3,x,x,x
C=CC[N+]1([C@H]2C[C@H]3[C@@H]4CC[C@H]5C[C@H](OC(C)=O)[C@@H](N6CCCCC6)C[C@]5(C)[C@H]4CC[C@]3(C)[C@H]2OC(=O)CC)CCCCC1,-13.5,x,x,x
CCOc1ccc(S(=O)(=O)NCC(c2ccco2)S(=O)(=O)c2ccc(F)cc2)cc1 (stereo not drawn),4.3,x,x,x
O=c1c(=O)n(-c2cccc(Cl)c2)ccn1Cc1cccc(F)c1,4.5,x,x,x
CCC(C)C(=O)Nc1nc(C)c(-c2csc(Nc3cc(OC)ccc3OC)n2)s1 (stereo not drawn),3.1,7.1,0.0%,31.4
Cc1ccc([N+](=O)[O-])c(OCCCN2CCC(Cc3ccccc3)CC2)c1,-1.5,29.8,x,-95.5*

# Bioassay records (PubChem)
